Laboratory results reported in PubChem BioAssay AID588549 (Broad Institute, 2011).
The whole screen tested about 360,000 compounds, of which about 780 (0.22%) were called active. What follows is part of a selection rich in actives, with near analogues and random picks from the rest. Values without a mark were called inactive. No stated cut-off is given here; in the data, active means inhibition above about 8.5% (passing the limit was not always enough); inconclusive means no clear call, values can overlap the other calls.

The molecules below were run on Mycobacterium tuberculosis FadD28 fatty-acid-AMP ligase (assay: inhibitors of FadD28 bisubstrate probe binding, primary screen, biochemical, fluorescence polarization, single point (AID 588549)). Conditions: at 12.5 µM, active compounds read high.
With `CCN(CC(=O)NCc1ccc(F)cc1)S(=O)(=O)c1ccc(Cl)s1` the inhibition was -3.08%.
`CSc1ccc(CN2CCC2(C)C(=O)Nc2ccc(C)c(O)c2)cc1` (configuration not stated) gave an inhibition of -2.96%.
Molecule `CSC1=NC2(C)CCCCC2C12C=CC(=O)C=C2` (configuration not stated) has an inhibition of -1.74%.
With `O=C(O)c1ccccc1N=N/C(=N/Nc1cc(S(=O)(=O)O)ccc1O)c1ccccc1` the inhibition was 8.82% (active).
`COc1ccc(C(CNC(=O)c2cccc(S(=O)(=O)Nc3ccccc3Cl)c2)N2CCOCC2)cc1` (configuration not stated) gave an inhibition of 0.098%.
`C[C@H]([C@@H](O)[C@@H](O)[C@@H](C)C(C)(C)C)[C@H]1CC[C@H]2C3CC[C@H]4C[C@H](OS(=O)(=O)O)[C@@H](OS(=O)(=O)O)C[C@]4(C)[C@H]3CC[C@]12C` (some centres not stated) was tested, and the inhibition was -4.53%.
With `O=C(C1Cc2ccccc2CN1C(=O)c1ccco1)N1CCN(c2ccccc2)CC1` (configuration not stated) the inhibition was -0.0045%.
`CO[C@@H]1[C@@H](OC(N)=O)[C@@H](O)C(Oc2ccc3c(O)c(NC(=O)c4ccc(O)c(CC=C(C)C)c4)c(=O)oc3c2C)OC1(C)C` (some centres not stated) was tested, and the inhibition was -2.46%.
With `CCCC1C(c2ccccc2)C(C#N)(C#N)C2(C#N)CC1(N)NC2=O` (configuration not stated) the inhibition was -0.503%.
With `CCc1nc2ccc(C(=O)NC3CCN(Cc4ccccc4)CC3)cn2c1N(CC)CCOC` the inhibition was -4.48%.
For `CN(C(=O)C1CCN(c2ncnc3c2nc2n3CCCCC2)CC1)C1CCCCC1`, the inhibition was -3.36%.
In the case of `COc1cccc(C2CC(c3ccccc3)=NN2S(=O)(=O)c2ccccc2)c1OC` (configuration not stated), the inhibition was 9.71% (active).
`O=S(=O)(c1ccc(SCc2ccc(Br)cc2)nc1)N1CCOCC1` showed an inhibition of -1.66%.
`CC(C)CCN1NC2(CCC(C)CC2)NC1=S` (configuration not stated) gave an inhibition of -3.86%.
Work on `COc1ccccc1CNC(=O)c1ccc(Cl)c(S(=O)(=O)N2CCCC2)c1` yielded an inhibition of 1.35%.
`Cc1ccc(NC(=O)CSCC(=O)NC2CCCCC2)cc1` was tested, and the inhibition was 1.13%.
`COc1cc(CCC(=O)N2CCN(c3ccccc3Cl)CC2)cc(OC)c1OC` was tested, and the inhibition was 67.4% (active).
With `COc1cccc(C2CC(c3cccs3)=NN2C(=O)CSC2=NCCS2)c1OC` (configuration not stated) the inhibition was -1.77%.
In the case of `COCCN1Cc2cccc(C(=O)Nc3ccccc3OC)c2C1=O`, the inhibition was -3.48%.
`COc1ccccc1CCCNC(=O)C1CCC(=O)N(CCN2CCOCC2)C1` (configuration not stated) showed an inhibition of -0.246%.
Work on `O=C(Nc1ccc(N2CCOCC2)c(Cl)c1)c1ccc(S(=O)(=O)N2CCOCC2)cc1` yielded an inhibition of -1.1%.
In the case of `CCCCN1C(=O)C(CC(=O)NCc2cccs2)CC(C(=O)N2CCOCC2)=C1C` (configuration not stated), the inhibition was -1.02%.
`COc1ccc(C(=O)NCc2ccc(C)cc2)cc1S(=O)(=O)N1CCCC1` was tested, and the inhibition was 28% (active).
`N#C/C(=C/c1ccc(N2CCCCC2)o1)C(=O)NCCc1c[nH]c2ccccc12` showed an inhibition of -1.59%.
With `Cc1ccc(S(=O)(=O)N(C)c2ccc(OCC(=O)OCc3ccc(C#N)cc3)cc2)cc1` the inhibition was -1.59%.
For `CCn1cc(/C=C(\NC(=O)c2ccc(C)cc2)C(=O)NCCN2CCOCC2)c2ccccc21`, the inhibition was 1.23%.
With `CCCn1c(=S)[nH]c2ccc(C(F)(F)F)cc21` the inhibition was -2.34%.
Work on `CCC(C)N1C(=O)S/C(=C/c2ccc(Sc3nc4ccccc4[nH]3)o2)C1=O` (configuration not stated) yielded an inhibition of -0.197%.
For `C=C1c2c(Cl)ccc(O)c2C(O)=C2C(=O)[C@]3(O)C(O)=C(C(N)=O)C(=O)[C@@H](N(C)C)[C@@H]3[C@@H](O)C12` (some centres not stated), the inhibition was 11.1% (active).
In the case of `Cc1cc(-c2ccc(C)c(S(=O)(=O)NC(C)Cc3ccco3)c2)on1` (configuration not stated), the inhibition was -1.87%.
`CCC(CC)c1nnc(NC(=O)c2nn(C)c(=O)c3ccccc23)s1` showed an inhibition of -1.39%.
Work on `CCC(=O)Nc1nnc(S(=O)(=O)N(CC(C)C)c2ccccc2)s1` yielded an inhibition of -1.99%.
In the case of `O=c1/c(=C/c2ccc(CNS(=O)(=O)c3ccccc3)o2)sc2n1CCN=2`, the inhibition was -4.15%.
Work on `Cc1sc2ncnc(SCC(=O)NC3CCS(=O)(=O)C3)c2c1C` (configuration not stated) yielded an inhibition of -1.04%.
`O=[N+]([O-])c1cc(Cl)cc(/C=N/NC(=S)Nc2cc(S(=O)(=O)N3CCOCC3)ccc2Cl)c1O` was tested, and the inhibition was 22.5% (active).
`O=C(COC(=O)CNS(=O)(=O)c1ccc(F)c(F)c1F)NC1CCCC1` was tested, and the inhibition was -2.7%.
Work on `COc1ccc(C(=O)Nc2ccnn2C2CCN(Cc3ccncc3)CC2)cc1` yielded an inhibition of -2.54%.
For `CC(=O)c1c(N2CCN(c3ccc(F)cc3)CC2)nc(=S)n(-c2ccccc2)c1C`, the inhibition was -1.67%.
In the case of `O=C(CSc1n[nH]c(=O)n1-c1ccccc1)Nc1ccccc1C(F)(F)F`, the inhibition was -1.05%.
In the case of `COC(=O)c1ccc(CSc2nnc(NC(C)C)s2)cc1`, the inhibition was -3.65%.
In the case of `CCCNC(=O)c1cc(C2CCCCN2C(=O)OC)on1` (configuration not stated), the inhibition was -0.481%.
Work on `COc1cc(-c2nnn(CC(=O)NCc3ccccc3)n2)cc(OC)c1OC` yielded an inhibition of 0.0025%.
